The assay has as its target T1, Phosphorylase b kinase gamma catalytic chain, liver/testis isoform (Homo sapiens) (UniProt P15735).
T1 sequence (whole entry): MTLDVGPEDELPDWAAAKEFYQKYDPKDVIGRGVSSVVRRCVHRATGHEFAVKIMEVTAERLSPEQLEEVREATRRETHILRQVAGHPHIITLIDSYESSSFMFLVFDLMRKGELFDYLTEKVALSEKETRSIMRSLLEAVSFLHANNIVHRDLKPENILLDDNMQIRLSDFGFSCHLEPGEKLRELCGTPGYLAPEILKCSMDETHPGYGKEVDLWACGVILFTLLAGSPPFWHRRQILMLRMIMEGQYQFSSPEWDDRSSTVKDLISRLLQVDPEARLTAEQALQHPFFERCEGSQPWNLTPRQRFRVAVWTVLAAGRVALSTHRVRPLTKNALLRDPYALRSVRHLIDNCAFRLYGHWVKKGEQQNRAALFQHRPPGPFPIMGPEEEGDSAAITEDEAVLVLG
The settings on record: at 0.1 µM.
For `Cc1ccc(Nc2ccnc(Nc3cccc(C(N)=O)c3)n2)cc1O`, the inhibition is 4.75%. `CN(c1ccc(NC(=O)Nc2ccc(OC(F)(F)F)cc2)cc1)c1ccnc(Nc2cccc(S(N)(=O)=O)c2)n1` registered an inhibition of 3.6%.

`CN1CCN(C(=O)c2ccc(NC(=O)Nc3ccc(N(C)c4ccnc(Nc5ccc(CS(C)(=O)=O)cc5)n4)cc3)cc2)CC1` returned an inhibition of 2.03%. `NS(=O)(=O)c1ccc(N/N=C2\C(=O)Nc3ccc(Cl)cc32)cc1` came in with an inhibition of 5.9%.

For `c1ccc(Nc2ncc(-c3ccccc3)o2)cc1`, the inhibition was 6.62%. The figure for `CS(=O)(=O)CCNCc1nc(-c2ccc3ncnc(Nc4ccc(OCc5cccc(C(F)(F)F)c5)cc4)c3c2)cs1` is 2.6%; for `COC(=O)c1ccc2c(c1)C(=Cc1cc(Br)c(O)c(Br)c1)C(=O)N2` it is 4.41%.

On to `O=C(Nc1ccc(Oc2ccc3[nH]c(NC(=O)c4ccco4)nc3c2)cc1)Nc1cc(C(F)(F)F)ccc1F`, for which the inhibition worked out at 0.46%. As for `CC(C)c1ccc(Nc2nccc(-c3cnn4ncccc34)n2)cc1`, the inhibition came to 4.16%. As to `CS(=O)(=O)Nc1cccc(-c2ccc3c(NC(=O)C4CC4)n[nH]c3c2)c1`, the inhibition came out at 2.36%.

`COC(=O)Nc1nc2cc(Oc3ccc(NC(=O)Nc4cccc(Br)c4)cc3)ccc2[nH]1` had an inhibition of 3.62%. Compound `N#Cc1cccc(Nc2nccc(-c3cnn4ncccc34)n2)c1` had an inhibition of 7.04%. In the case of `NS(=O)(=O)c1ccc(Nc2cc(-c3cccc(O)c3)n[nH]2)cc1`, the inhibition turned out to be 6.63%. `CC(C)c1ccc2c(c1)NC(=O)/C2=N/Nc1ccc(S(N)(=O)=O)cc1` displayed an inhibition of 0.03%. In turn, `Cc1cc(O)cc(C)c1/C=C/c1cncc(C(=O)N(C)C)c1` had an inhibition of 2.55%.

In the case of `c1ccc(Cc2nc3ccc(Nc4ncnc5ccccc45)cc3[nH]2)cc1`, the inhibition amounted to 3.39%.

The values above are taken from ChEMBL document CHEMBL1961873, “Compounds: GSK PKIS; Assays: Nanosyn kinase panel” (2012).
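Note: values are mean inhibition of PHKG2.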
